# Only some compounds are listed: those with a hit (about 2.6% of all), similar ones and a draw of the others.
# PRMT1 inh: PRMT1 (human) inhibition, primary screen; Q99873; recombinant PRMT1, activity-based probe fluorescence polarization; inhibition, % at 2.79 µM; hit rate 1.3% among 370,000; AID 652257;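 active means inhibition above about 21% made by adding two undisclosed values, limit read from the data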
# PME-1 primary: PME-1 (human) inhibition. Q9Y570. inhibition, % at 5.9 µM. recombinant PME-1, FP-Rh probe fluorescence polarization. hit rate 0.53% among 320,000;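 active means inhibition above the campaign mean of all compounds plus 3 SD, cut at about 26% in these data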;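 further: competitive labeling of PME-1 active site by serine hydrolase directed probe; 0% = PME-1 with DMSO and 100% = wells lacking PME-1 enzyme; inhibitors block probe labeling so polarization falls and inhibition rises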
# SIAE primary: blocks human sialic acid acetylesterase; Q9HAT2; hit rate 0.69% among 370,000; inhibition, % at 9.66 µM; SIAE FP-Rh probe binding, fluorescence polarization;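 active means inhibition above a cutoff: mean of compounds within the control limits plus 3 SD of those, cut at about 17% in these data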;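 further: 0% = plate median of compound wells and 100% = probe without SIAE protein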
# Target sequence (Q9HAT2 whole entry, looked up): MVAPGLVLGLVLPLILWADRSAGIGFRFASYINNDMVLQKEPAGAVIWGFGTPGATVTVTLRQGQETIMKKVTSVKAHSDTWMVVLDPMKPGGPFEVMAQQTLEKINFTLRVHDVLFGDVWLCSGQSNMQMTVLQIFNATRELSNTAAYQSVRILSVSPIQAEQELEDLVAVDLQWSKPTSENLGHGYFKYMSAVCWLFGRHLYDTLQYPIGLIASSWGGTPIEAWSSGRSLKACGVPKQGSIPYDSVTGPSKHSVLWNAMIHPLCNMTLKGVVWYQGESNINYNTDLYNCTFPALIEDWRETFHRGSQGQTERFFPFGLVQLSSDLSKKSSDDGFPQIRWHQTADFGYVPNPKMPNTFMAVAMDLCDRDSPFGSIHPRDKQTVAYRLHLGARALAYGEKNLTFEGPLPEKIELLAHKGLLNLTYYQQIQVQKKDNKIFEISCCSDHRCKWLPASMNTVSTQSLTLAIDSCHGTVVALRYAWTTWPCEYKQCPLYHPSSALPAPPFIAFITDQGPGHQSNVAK
# Fam108B counter: blocks mouse Fam108B hydrolase in RBBP9 counter-screen | recombinant Fam108B, FP-Rh probe fluorescence polarization | inhibition, % at 9.51 µM | hit rate 0.33% among 300,000 | AID 1947;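 active means inhibition above the screen mean inhibition plus 3 SD, computed separately per campaign, cut at about 18% in these data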;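 further: inhibitors lower polarization as less probe binds the enzyme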
# PAD4 inh: PAD4 (human) enzyme inhibition; recombinant PAD4, RCA probe fluorescence polarization; hit rate 0.41% among 330,000; AID 485272; Q9UM07; inhibition, % at 6.36 µM;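 active means percent inhibition above a cutoff equal to the mean of all tested compounds plus 3 SD, cut at about 15% in these data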;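 further: 0% = PAD4 with RCA probe and DMSO and 100% = probe without PAD4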
# TCR CD3 inh: blocks the human TCR-CD3 interaction. TAMRA-labeled TCR probe fluorescence, biochemical. inhibition, % at 9.4 µM. hit rate 0.37% among 360,000. AID 651800; in the data active means inhibition above about 19%;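 further: recombinant mutant TCR 2C K166C tagged with TAMRA read by polarization; 0% = receptor in buffer alone and 100% = receptor with positive control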
# SIAE confirm: confirmation of human SIAE inhibitors; shares compounds with SIAE primary; SIAE FP-Rh activity-based probe, fluorescence polarization; inhibition, % at 9.66 µM; hit rate 13% among 2,300;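 active means mean inhibition of the replicates above the hit cutoff set in the primary screen, cut at about 17% in these data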;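 further: 0% = SIAE with DMSO and probe and 100% = probe without SIAE; inhibitors lower polarization as more probe stays unbound to SIAE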
# The depositor's hits bear a star; · = no result given; + = active, no number.
SMILES,PRMT1 inh,PME-1 primary,SIAE primary,Fam108B counter,PAD4 inh,TCR CD3 inh,SIAE confirm
CSCc1ccc(C(=O)NCCSc2ccc(Br)cc2)cc1,0,-8,12,-6,-3,4,·
CCNC(=S)NNC(=O)c1cnccn1,-4,·,5,·,·,·,·
Fc1cccc(NC(=S)NNc2c3ccccc3nc3ccccc23)c1,1,·,39*,·,·,-9,9
Clc1ccc([C@H]2OC[C@@]3(CNCc4ccccn4)CS[C@H](c4ccc(Cl)cc4)N23)cc1,14,·,1,·,·,·,·
Cc1ccc(S(=O)(=O)Oc2ccccc2/C=N/N=C(N)N)cc1,-3,-2,21*,2,1,6,-4
O=c1nc(/C=C/c2ccc(-c3ccc(F)cc3)o2)cc(C(F)(F)F)[nH]1,·,8,·,-11,-9,·,·
COc1ccc(S[C@]2(C(=O)N3CCN(c4ncccn4)CC3)CC(=O)N(c3ccc(Cl)cc3)[C@@H]2c2ccc(OC)cc2)cc1,1,·,-5,·,·,·,·
COc1cccc(-c2nnc(SCC(=O)Nc3cccc4ccccc34)n2Cc2ccco2)c1,17,·,-6,·,·,·,·
O=C(CN1C(=O)/C(=C2/SC(=S)N(CCS(=O)(=O)O)C2=O)c2ccccc21)Nc1cccc(C(F)(F)F)c1,8,·,22*,·,0,15,22*
C/C(=N\NC(=O)COc1ccccc1-c1ccccc1)c1ccccn1,-5,10,2,2,0,-6,·
COc1ccc(NC(=O)Cn2c(=O)oc3cc(Cl)ccc32)c(OC)c1,-1,5,17*,-3,-4,7,2
CCCCCCn1c(N(CC)CC)nc2c1c(=O)[nH]c(=O)n2C,-3,3,23*,-2,-2,7,-2
COc1cccc(NC(=O)N2CCCC2)c1,-2,1,19*,2,2,7,1
CCOC(=O)[C@]12CCCCC/C=C\1N(CCc1ccc(Cl)cc1)C(=O)[C@H]2CC(=O)N1CCSCC1,-3,·,11,·,·,·,·
O=C(CCc1ccccc1)N[C@H]1[C@H](OC(=O)c2cccnc2)CCC[C@@]12C(=O)N(Cc1ccccc1)c1ccccc12,-4,·,-8,·,·,·,·
Cc1ccc(-c2nnc(SCC(=O)Nc3ccc4c(c3)OCCO4)n2-c2ccc(C)cc2)cc1,1,·,2,·,·,·,·
O=C1CSC(=S)N1N=Cc1cccc(OCc2ccccc2)c1,12,·,-8,·,·,-8,·
CCOC(=O)C1CCN(c2nc3ccccc3nc2C(C#N)C(=O)OC(C)COC)CC1 (centres undefined),3,-5,-2,5,2,4,·
COC(=O)[C@@]12CCCCC3=C1N(CCC3)C(=O)[C@H]2CC(=O)NCCc1ccccc1OC,0,·,5,·,·,·,·
O=C1CC(N2CCN(C3CC(=O)N(CCc4ccccc4)C3=O)CC2)C(=O)N1CCc1ccccc1 (centres undefined),2,0,-2,-4,0,8,·
O=C(Nc1ccc(N2CCCC2)cc1)c1cccc(F)c1,4,6,18*,3,-4,-10,-1
CCN1CCCCC(NC(=O)c2ccccc2C)C1=O (centres undefined),-3,·,-1,·,·,·,·
O=C(/C=C/c1ccco1)NC(=S)Nc1ccc(N2CCCC2)cc1,25*,16,18*,1,1,11,7
Oc1ccc(NCc2ccccc2OCc2ccccc2F)cc1,12,26,34*,10,3,11,10
O=C(NCCc1c[nH]c2ccccc12)C(=O)c1c[nH]c2ccccc12,3,5,27*,1,-3,6,-5
SMILES,PRMT1 inh,PME-1 primary,SIAE primary,Fam108B counter,PAD4 inh,TCR CD3 inh,SIAE confirm
CC(=O)N1CCC2(CC1)C/C(=N\NC(=S)Nc1ccc(C)cc1)c1cc(O)ccc1O2,2,4,26*,6,-1,-1,-23
COc1ccc(N2CCN(C(=O)c3cccc(S(=O)(=O)N4CCc5ccccc54)c3)CC2)cc1,-5,·,90*,·,-4,-3,8
O=C(CCc1ccccc1)N[C@H]1[C@H](OC(=O)c2ccco2)CCC[C@@]12C(=O)N(Cc1ccccc1)c1ccccc12,-3,·,-7,·,·,·,·
CN(CC(=O)Nc1cccc(F)c1)C(=O)c1ccc(C2SCCS2)cc1,2,6,20*,6,-6,11,48*
Nc1ccc2nc(-c3ccccc3)[nH]c2c1,2,11,8,3,-6,1,·
S=C(Nc1ccccc1)N1CCn2cccc2C1c1cccnc1 (centres undefined),1,7,12,0,0,2,·
O=C(Nc1cccc(/C=C/c2ccccn2)c1)c1ccc(-n2cncn2)c([N+](=O)[O-])c1,-2,4,19*,-1,-2,-2,-17
COc1ccc(N2CCN(C(=O)CN(c3ccccc3)S(C)(=O)=O)CC2)cc1,2,-5,20*,-5,-2,-5,3
O=Nc1c(-c2cccc([N+](=O)[O-])c2)nc2ncccn12,-5,10,18*,5,-1,1,6
CCOC(=O)c1c(C)[nH]c(C2=NNC(=Nc3ccc(OCC)cc3)SC2)c1C,10,28*,28*,7,-21,-2,1
Cc1ccc(NC(=O)CC2S/C(=N/N=C3/NC(=O)CS3)NC2=O)cc1 (centres undefined),5,-11,-1,2,-1,1,·
COC(=O)[C@]12C[C@H](CC(=O)NCc3ccccc3)C(=O)N(CCc3ccc(OC)c(OC)c3)C1=C[C@H](COCc1ccccc1)O[C@@H]2C,-2,·,9,·,·,·,·
CN(c1ccccc1)S(=O)(=O)c1cccc(NC(=O)CSc2nncs2)c1,1,-1,-2,2,-5,1,·
C[C@H]1[C@@H](OC(=O)Nc2ccccc2F)CC[C@@]23CCCN2C(=O)CCC[C@@H]13,-2,·,-3,·,·,·,·
Nc1cccc(C2=Nc3cccc4cccc(c34)N2)c1,-5,24,45*,16,-6,0,4
O=C(c1cc(Cl)ccc1F)N1CCCC(Nc2ccc3c(c2)OCCO3)C1 (centres undefined),1,10,17*,4,4,2,0
CC(C)C1=Nc2cccc3cccc(c23)N1,9,4,11,1,0,12,·
COc1cccc(Cn2cc(COC(=O)N3CCOCC3)nn2)c1,1,·,0,·,·,·,·
Cc1ccc2sc(NNC(=O)c3cc(=O)c4ccccc4o3)nc2c1C,10,46*,25*,9,-5,-10,33*
O=S(=O)(CC1NCc2cc(F)ccc21)NC1CCCC1 (centres undefined),11,·,3,·,·,·,·
N#Cc1ccccc1NCC(=O)N1CCN(S(=O)(=O)c2ccccc2)CC1,1,5,17*,·,-1,4,0
